Compounds with a hit are over-represented: about 4.5% of the library has one in this group of screens.
hcDAF12 agonist – H. contortus DAF-12 activation, primary screen | HEK293 hcDAF-12 lit1-tk-luc reporter, luminescence; 0% DMSO, 100% Δ7-dafachronic acid | activation, % at 6.8 µM | 1.4% of 370,000 active;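 active = activation above the mean of all tested compounds plus 3 SD, cut at about 5.5% in these data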;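 also: 100% = response to 3 µM Δ7-dafachronic acid high control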
DAX1 inh-1 – inhibits human nuclear receptor DAX1. P51843. HEK293 Gal4-DAX1 luciferase reporter, luminescence. inhibition, % at 6.75 µM. 0.99% of 340,000 active;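 active = inhibition above the mean over all tested compounds plus 3 SD, cut at about 4.2% in these data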;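 also: 0% = DAX1-transfected cells with DMSO and 100% = empty-vector control cells with DMSO; inhibition shows as a rise in luminescence from relieved DAX1 repression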
Target sequence (P51843 207-470 limits assumed): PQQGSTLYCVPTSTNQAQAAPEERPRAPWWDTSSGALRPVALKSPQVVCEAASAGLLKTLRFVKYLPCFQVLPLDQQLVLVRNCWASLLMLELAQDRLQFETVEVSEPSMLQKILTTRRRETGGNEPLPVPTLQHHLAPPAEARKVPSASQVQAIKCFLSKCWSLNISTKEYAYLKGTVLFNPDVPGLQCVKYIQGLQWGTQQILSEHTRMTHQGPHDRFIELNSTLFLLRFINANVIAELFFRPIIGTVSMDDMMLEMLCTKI
ssDAF12 agonist – S. stercoralis DAF-12 activation, primary screen. HEK293 ssDAF-12/GRIP1 lit1-tk-luc reporter, luminescence; % of 3 µM dafachronic acid response. activation, % at 6.8 µM. 1% of 370,000 active;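 active = activation above the mean over all tested compounds plus 3 SD, cut at about 0.9% in these data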;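 also: 0% = DMSO-only wells and 100% = 3 µM delta7-dafachronic acid wells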
DAX1 inh-2 – inhibitors of DAX1 repression of SF-1 activated StAR promoter; AID 652010; HEK293T StAR-luciferase reporter, SF-1/DAX-1 repression relief; inhibition, % at 6.8 µM; 1.1% of 370,000 active;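 active = inhibition above the mean over all tested compounds plus 3 SD, cut at about 3.6% in these data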;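 also: 0% = DAX-1 cells with DMSO and 100% = cells lacking DAX-1 with DMSO; higher inhibition means more luminescence from relief of DAX-1 repression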
hgDAF-12 ag – agonists of H. glycines DAF-12 nuclear receptor; activation, % at 6.8 µM; HEK293 GAL4-hgDAF12 UAS-luciferase reporter, agonist luminescence; normalized to butyrate control; 1.8% of 370,000 active; AID 687014;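 active = activation above a cutoff set at the mean of all screened compounds plus 3 SD, cut at about 10% in these data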;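 also: 0% = DMSO wells and 100% = sodium butyrate wells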
GAA850 FXN act – increases GAA850 frataxin promoter reporter activity. HEK293 lucGAA850 FXN promoter luciferase reporter, 24 h; percent of 10 µM SAHA response. activation, % at 6 µM. 0.56% of 360,000 active;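 active = activation above the average of all compounds screened plus 3 SD, cutoff fixed separately per campaign, cut at about 7.5% in these data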;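 also: 0% = DMSO wells and 100% = 10 µM SAHA wells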
GAA30 counter – activates GAA30 frataxin promoter, counter-screen for GAA850 activators; 66% of 1,900 active; shares compounds with GAA850 FXN act; HEK293 lucGAA30 FXN promoter luciferase, 24 h; DMSO = 0%, 5 µM ipriflavone = 100%; activation, % at 6 µM;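 active = mean activation above the mean of solvent-only control wells plus 3 SD, cut at about 22% in these data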;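 also: counterscreen of GAA850 promoter hits where activity marks nonselective or luminescence artifacts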
GAA850 confirm – GAA850 FXN promoter activation confirmation; shares compounds with GAA850 FXN act; HEK293 lucGAA850 FXN promoter luciferase reporter, 24 h; 100% = activation by SAHA; activation, % at 6 µM; 86% of 1,900 active; AID 588351;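 active = mean activation above a set limit taken from the primary screen, cut at about 8% in these data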;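 also: 0% = DMSO wells and 100% = 10 µM SAHA wells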
Active calls of the source: *; / = no result shown.

SMILES	hcDAF12 agonist	DAX1 inh-1	ssDAF12 agonist	DAX1 inh-2	hgDAF-12 ag	GAA850 FXN act	GAA30 counter	GAA850 confirm
CCc1ccc(C2C3=C(CCCC3=O)OC3=C2C(=O)CCC3)cc1	-1	-1	-1	0	1	1	/	/
CCOC(=O)[C@@]12CCCC=C1N(CCc1ccc(Cl)cc1)C(=O)[C@H]2CC(=O)NCCCCc1ccccc1	0	/	-1	-1	-1	/	/	/
COc1ccc(C(=O)NN)cc1	2	1	-1	0	9	1	/	/
COc1ccc(OC)c(-c2nn(-c3ccccc3)cc2C(=O)NCC(c2ccco2)N2CCCC2)c1 (stereo unspecified)	-1	0	-2	1	-3	-1	/	/
CC(=O)CCc1oc2ccccc2c1-c1ccccc1	-1	0	-2	0	1	1	/	/
N#C/C(=C\c1ccc(N2CCOCC2)o1)c1ccccc1	-1	-1	-2	0	-2	12*	139*	45*
Cc1c(C(=O)N2CCN(c3ccccn3)CC2)oc2c(F)cccc12	-3	-1	-1	0	-2	1	/	/
COC(=O)c1ccc(NN=Nc2ccc(C)cc2)cc1	6.0*	-2	1	3	11*	7.8*	84*	31*
O=[N+]([O-])c1cccc(N/N=C/c2cccc(O)c2O)c1	0	-1	-1	1	0	8.7*	67*	30*
CC(C)N1CCCCC(NC(=O)c2cccc(C(F)(F)F)c2)C1=O (stereo unspecified)	1	/	-1	-1	-5	/	/	/
O=C(N/N=C/c1ccccn1)c1ccc(Cl)c(Cl)c1	-2	1	-1	-3	-6	9.1*	-108	-30
CC(C)N1C(=O)S/C(=C\c2ccc(-c3ccc(Cl)c(C(=O)O)c3)o2)C1=O	3	1	-1	1	6	8.2*	116*	38*
CCNc1nc(CSc2ccccc2)nc2sc(C)c(C)c12	-1	-2	-2	0	-4	18*	15	13*
COc1ccccc1NC(=O)CC1C(=O)NCCN1C(=O)Nc1ccccc1 (stereo unspecified)	0	0	-1	0	-2	8.0*	18	8.0*
CC(C)(CO)CNC(=O)CCc1nnc(CCCc2ccccc2)o1	2	-1	-1	0	1	2	/	/
Cc1c(C=O)c2cc(OCc3ccccc3)ccc2n1C	0	1	-1	1	4	7.7*	105*	32*
O=C(Nc1ccc(Cl)c(Cl)c1)Nc1ccccn1	0	4	0	0	7	5	/	/
COc1ccc(-c2nc(-c3cccc(C)c3)no2)cc1OC	/	0	/	/	/	6	/	/
O=Nc1c(-c2ccccc2)n(O)[n+]([O-])c1-c1ccccc1	4	0	0	0	2	8.9*	75*	36*
COc1ccc(NC(=O)CSc2nnnn2C2CCCC2)cc1S(=O)(=O)N1CCOCC1	-1	1	-2	-1	-1	1	/	/
Cc1cc(C)c(C#N)c(SCC(=O)c2ccccc2)n1	-1	-1	-1	-1	-4	1	/	/
O=C(Nc1ccc(Cl)cc1)Nc1cccnc1	2	2	-1	1	4	8.4*	63*	21*
O=C(/C=C/c1ccccc1)Nc1cc(C(=O)O)cc(C(=O)O)c1	0	0	-2	0	-3	2	/	/
CCOC(=O)C(C)Oc1cccc2c(=O)n(CC(=O)Nc3ccc4c(c3)OCCO4)ccc12 (stereo unspecified)	-1	0	-1	-2	9	11*	4	-1
C=CCNC(=O)c1c(Br)cnn1-c1ccc(C)cc1	4	/	0	2	8	8.2*	105*	33*
SMILES	hcDAF12 agonist	DAX1 inh-1	ssDAF12 agonist	DAX1 inh-2	hgDAF-12 ag	GAA850 FXN act	GAA30 counter	GAA850 confirm
NC(=O)c1c(NC(=O)c2ccccc2)sc2c1CCc1ccccc1-2	4	2	0	1	7	7.7*	95*	35*
CC(=O)c1cccc(NCC(=O)N2CCN(S(=O)(=O)c3ccccc3)CC2)c1	-1	0	-2	0	-4	1	/	/
Cc1ccc(C(=O)Oc2coc(CSc3ncccn3)cc2=O)cc1[N+](=O)[O-]	-1	/	-1	/	-1	/	/	/
COc1ccc(C(CC(=O)c2ccc(C)cc2)C(C#N)C#N)cc1OC (stereo unspecified)	-4	-1	-1	-1	-8	8.0*	39*	38*
Cc1oc(=O)c(NC(=O)c2ccc(Cl)cc2)cc1C(=O)c1ccccc1	0	1	-2	0	0	12*	7	8.9*
Cc1cc(C(=O)COC(=O)c2ccco2)c(C)n1Cc1ccco1	-3	2	-3	-1	-8	-8	/	/
Cc1n[nH]c(C)c1S(=O)(=O)N1CCN(S(=O)(=O)c2ccccc2C#N)CC1	-1	0	-1	-1	-2	2	/	/
Cc1ccc(-c2cc(C(=O)Nc3ccncc3)c3ccccc3n2)cc1	0	0	-1	0	2	0	/	/
Cc1ccc(C(=O)NCCc2csc(-c3cccnc3)n2)cc1	-2	0	0	3	7	20*	76*	27*
O=C(Cc1ccc(S(=O)(=O)N2CCOCC2)s1)N1CCN(S(=O)(=O)c2ccc(Cl)cc2)CC1	-3	0	-2	-2	-2	2	/	/
CC1CCc2c(sc(NC(=O)c3noc4c3CCCC4)c2C(N)=O)C1 (stereo unspecified)	-1	2	-1	0	2	7.8*	102*	29*
N#Cc1ccc(S(=O)(=O)N2CCCCC2c2cc(C(=O)Nc3cccc4c3CCCC4)no2)cc1 (stereo unspecified)	1	/	-1	0	0	7.9*	27*	12*
O=C(CCCN1C(=O)c2ccccc2C1=O)Nc1c(C(=O)C2CC2)oc2ccccc12	2	1	-1	0	4	17*	28*	8.6*
Cc1[nH]c2ccc(C(=O)NCCCN3CCN(C)CC3)cc2c1C	2	1	-1	0	2	0	/	/
OC(c1ccccc1)(c1ccccc1)C1CCN(CCCNc2ccc(C(F)(F)F)cc2)CC1	4	/	-1	0	2	/	/	/

Source: PubChem BioAssay
